Data as given in paper PMC7862700, “An all-to-all approach to the identification of sequence-specific readers for epigenetic DNA modifications on cytosine”.

What was measured:
Test in all cases: DAPPL (digital affinity profiling via proximity ligation, sequencing); 10 mM Tris-HCl pH 7.5, 50 mM NaCl, 1 mM DTT, 4% glycerol, room temperature, 30 min; GST-TFs on glutathione beads, 16-mer random dsDNA library, 0.1% formaldehyde crosslink after washing; high values mean tight binding
Conditions in all cases: protein: recombinant; tags: N-terminal GST; dsDNA, one strand shown
ELK1 = target: T1, ELK1 (Homo sapiens, UniProt P19419 1-428)
T1 sequence: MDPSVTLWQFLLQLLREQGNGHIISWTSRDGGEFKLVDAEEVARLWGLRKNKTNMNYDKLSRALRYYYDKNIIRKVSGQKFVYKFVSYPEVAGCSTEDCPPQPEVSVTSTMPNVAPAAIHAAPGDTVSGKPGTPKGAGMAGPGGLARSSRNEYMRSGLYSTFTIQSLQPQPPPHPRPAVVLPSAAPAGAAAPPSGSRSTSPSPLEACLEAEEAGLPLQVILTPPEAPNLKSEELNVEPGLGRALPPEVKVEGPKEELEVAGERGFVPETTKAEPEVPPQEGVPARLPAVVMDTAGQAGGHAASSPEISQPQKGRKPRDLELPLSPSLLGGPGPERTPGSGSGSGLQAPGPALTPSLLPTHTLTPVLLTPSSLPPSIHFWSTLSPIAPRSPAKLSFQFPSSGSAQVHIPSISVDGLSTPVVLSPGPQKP
In short: (§1)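 After expression in yeast as GST fusions, human transcription factors were bound to glutathione beads, DNA-barcoded and mixed with a tag-only sample. The pools were incubated with 200 nmole of a 16-mer random double-stranded DNA library in Tris/NaCl/DTT/glycerol buffer (30 min, room temperature), washed and crosslinked with 0.1% formaldehyde. Proximity ligation with BsaI/T4 ligase ran for 1 h at 37 °C, before PCR amplification and sequencing on an Illumina NextSeq500. Binding signal is a hexamer's read frequency for a factor divided by its frequency for the tag-only sample.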

ERG = target: T2, ERG (Homo sapiens, UniProt P11308 1-479)
T2 sequence: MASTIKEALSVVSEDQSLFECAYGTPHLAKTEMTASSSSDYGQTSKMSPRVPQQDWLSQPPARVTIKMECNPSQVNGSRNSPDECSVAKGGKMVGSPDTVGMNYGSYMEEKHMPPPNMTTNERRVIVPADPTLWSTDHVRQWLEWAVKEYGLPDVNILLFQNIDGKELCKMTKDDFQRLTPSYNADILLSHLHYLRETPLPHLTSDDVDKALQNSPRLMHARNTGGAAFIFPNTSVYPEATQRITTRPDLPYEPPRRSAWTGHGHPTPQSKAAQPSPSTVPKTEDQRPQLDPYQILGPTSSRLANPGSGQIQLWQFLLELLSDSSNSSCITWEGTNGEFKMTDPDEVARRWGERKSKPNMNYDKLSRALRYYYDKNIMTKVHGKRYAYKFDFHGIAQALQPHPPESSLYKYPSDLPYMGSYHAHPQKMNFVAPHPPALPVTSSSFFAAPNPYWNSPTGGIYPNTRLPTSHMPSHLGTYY
In short: as §1

EHF = target: T3, EHF (Homo sapiens, UniProt Q9NZC4 1-300)
T3 sequence: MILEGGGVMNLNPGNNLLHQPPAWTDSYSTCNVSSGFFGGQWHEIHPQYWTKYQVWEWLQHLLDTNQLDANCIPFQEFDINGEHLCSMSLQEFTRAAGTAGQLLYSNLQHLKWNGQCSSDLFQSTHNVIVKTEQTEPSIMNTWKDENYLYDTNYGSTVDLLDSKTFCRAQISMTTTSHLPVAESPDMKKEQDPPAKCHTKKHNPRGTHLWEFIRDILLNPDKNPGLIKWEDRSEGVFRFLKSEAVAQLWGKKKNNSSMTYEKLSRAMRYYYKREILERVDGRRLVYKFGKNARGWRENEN
In short: as §1

ETV5 = ETV5 (Homo sapiens, UniProt P41161 1-510)
ETV5, sequence (P41161 whole entry): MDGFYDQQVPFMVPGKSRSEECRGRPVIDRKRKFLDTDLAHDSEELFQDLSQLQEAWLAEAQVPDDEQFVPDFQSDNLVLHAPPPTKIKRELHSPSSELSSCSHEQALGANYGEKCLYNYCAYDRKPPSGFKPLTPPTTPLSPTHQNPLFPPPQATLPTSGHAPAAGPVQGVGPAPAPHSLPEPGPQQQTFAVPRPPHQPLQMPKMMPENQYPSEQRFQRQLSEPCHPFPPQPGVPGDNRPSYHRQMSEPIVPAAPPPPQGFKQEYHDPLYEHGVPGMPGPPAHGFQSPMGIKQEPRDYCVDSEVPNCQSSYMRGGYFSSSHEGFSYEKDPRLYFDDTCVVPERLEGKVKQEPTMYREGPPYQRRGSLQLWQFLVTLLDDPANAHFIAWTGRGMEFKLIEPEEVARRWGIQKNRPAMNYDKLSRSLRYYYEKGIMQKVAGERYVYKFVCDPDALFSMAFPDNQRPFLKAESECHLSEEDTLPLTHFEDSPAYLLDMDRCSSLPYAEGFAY
In short: as §1

SPIC = target: T4, SPIC (Homo sapiens, UniProt Q8N5J4 1-248)
T4 sequence: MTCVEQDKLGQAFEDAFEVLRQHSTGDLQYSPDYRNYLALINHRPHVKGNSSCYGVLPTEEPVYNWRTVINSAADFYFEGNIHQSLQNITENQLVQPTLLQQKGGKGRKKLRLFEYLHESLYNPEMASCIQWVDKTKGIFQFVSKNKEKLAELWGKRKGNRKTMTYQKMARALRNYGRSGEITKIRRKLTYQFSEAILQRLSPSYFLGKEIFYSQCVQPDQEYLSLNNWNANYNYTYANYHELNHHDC
In short: as §1

ELF4 = ELF4 (Homo sapiens, UniProt Q99607 1-663)
ELF4, sequence (Q99607 whole entry): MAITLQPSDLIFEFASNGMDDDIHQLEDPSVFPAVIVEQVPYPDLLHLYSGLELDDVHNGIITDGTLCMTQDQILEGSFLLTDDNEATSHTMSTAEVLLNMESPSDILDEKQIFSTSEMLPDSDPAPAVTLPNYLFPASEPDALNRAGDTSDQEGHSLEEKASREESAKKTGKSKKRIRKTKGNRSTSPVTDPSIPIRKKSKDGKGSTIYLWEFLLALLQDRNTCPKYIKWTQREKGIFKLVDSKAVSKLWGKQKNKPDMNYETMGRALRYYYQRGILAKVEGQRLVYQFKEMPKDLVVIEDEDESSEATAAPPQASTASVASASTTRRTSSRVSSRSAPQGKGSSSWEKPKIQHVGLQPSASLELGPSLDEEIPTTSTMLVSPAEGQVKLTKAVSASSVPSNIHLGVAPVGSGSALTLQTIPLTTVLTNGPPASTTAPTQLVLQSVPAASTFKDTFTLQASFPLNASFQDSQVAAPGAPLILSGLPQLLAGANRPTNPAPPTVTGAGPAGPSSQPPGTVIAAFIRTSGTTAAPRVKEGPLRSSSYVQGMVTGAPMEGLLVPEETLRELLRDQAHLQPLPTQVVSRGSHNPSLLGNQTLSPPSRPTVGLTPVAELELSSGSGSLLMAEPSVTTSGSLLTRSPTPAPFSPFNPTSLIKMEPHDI
In short: as §1

ELK4 = target: T5, ELK4 (Homo sapiens, UniProt P28324-2 1-405)
T5 sequence: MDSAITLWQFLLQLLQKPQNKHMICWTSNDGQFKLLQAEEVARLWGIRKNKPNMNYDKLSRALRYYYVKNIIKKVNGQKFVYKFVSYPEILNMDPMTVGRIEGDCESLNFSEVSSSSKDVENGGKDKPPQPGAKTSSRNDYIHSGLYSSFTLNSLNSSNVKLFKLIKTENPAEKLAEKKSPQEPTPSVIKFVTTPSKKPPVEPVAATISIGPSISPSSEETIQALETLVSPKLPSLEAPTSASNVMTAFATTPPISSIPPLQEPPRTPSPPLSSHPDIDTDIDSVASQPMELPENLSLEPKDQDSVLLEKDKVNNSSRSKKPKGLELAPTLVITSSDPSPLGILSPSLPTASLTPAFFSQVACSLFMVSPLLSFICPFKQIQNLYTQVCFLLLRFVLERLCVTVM
In short: as §1

ELF3 = target: T6, ELF3 (Homo sapiens, UniProt P78545 1-371)
T6 sequence: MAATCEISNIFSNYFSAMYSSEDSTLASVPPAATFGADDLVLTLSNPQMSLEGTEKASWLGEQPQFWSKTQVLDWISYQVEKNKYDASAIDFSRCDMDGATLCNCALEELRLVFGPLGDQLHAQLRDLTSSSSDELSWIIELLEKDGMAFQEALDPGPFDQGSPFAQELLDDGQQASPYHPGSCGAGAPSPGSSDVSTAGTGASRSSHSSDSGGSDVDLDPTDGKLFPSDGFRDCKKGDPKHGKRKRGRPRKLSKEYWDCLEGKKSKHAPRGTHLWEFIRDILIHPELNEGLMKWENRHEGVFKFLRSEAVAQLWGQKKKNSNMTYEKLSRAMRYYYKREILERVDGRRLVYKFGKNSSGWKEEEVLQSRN
In short: as §1

ERF = target: T7, ERF (Homo sapiens, UniProt P50548 1-548)
T7 sequence: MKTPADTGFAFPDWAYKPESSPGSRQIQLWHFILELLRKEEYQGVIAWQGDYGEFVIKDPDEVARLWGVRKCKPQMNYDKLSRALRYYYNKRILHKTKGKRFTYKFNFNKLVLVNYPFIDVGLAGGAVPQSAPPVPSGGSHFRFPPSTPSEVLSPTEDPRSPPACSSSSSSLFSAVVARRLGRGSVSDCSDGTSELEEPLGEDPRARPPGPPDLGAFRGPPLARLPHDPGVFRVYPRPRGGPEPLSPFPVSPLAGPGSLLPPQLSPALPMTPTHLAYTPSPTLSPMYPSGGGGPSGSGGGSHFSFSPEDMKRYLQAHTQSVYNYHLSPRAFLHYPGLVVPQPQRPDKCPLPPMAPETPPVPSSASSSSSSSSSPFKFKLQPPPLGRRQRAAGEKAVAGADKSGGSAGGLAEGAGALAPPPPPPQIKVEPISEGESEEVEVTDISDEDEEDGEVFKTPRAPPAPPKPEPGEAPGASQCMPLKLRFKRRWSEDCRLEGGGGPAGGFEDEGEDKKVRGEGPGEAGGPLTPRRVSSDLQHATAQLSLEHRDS
In short: as §1

ETV3L = target: T8, ETV3L (Homo sapiens, UniProt Q6ZN32 1-361)
T8 sequence: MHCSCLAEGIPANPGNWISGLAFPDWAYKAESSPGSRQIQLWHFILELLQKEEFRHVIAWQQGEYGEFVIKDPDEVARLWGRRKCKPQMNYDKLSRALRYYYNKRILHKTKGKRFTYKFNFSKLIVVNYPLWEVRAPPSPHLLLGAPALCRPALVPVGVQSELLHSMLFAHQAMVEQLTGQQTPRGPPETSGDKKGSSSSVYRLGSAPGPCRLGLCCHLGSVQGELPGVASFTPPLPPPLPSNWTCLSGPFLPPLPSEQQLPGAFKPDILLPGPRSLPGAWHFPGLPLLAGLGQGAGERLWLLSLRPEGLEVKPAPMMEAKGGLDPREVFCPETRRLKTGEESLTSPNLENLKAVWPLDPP
In short: as §1

ETS2 = target: T9, ETS2 (Homo sapiens, UniProt P15036 1-469)
T9 sequence: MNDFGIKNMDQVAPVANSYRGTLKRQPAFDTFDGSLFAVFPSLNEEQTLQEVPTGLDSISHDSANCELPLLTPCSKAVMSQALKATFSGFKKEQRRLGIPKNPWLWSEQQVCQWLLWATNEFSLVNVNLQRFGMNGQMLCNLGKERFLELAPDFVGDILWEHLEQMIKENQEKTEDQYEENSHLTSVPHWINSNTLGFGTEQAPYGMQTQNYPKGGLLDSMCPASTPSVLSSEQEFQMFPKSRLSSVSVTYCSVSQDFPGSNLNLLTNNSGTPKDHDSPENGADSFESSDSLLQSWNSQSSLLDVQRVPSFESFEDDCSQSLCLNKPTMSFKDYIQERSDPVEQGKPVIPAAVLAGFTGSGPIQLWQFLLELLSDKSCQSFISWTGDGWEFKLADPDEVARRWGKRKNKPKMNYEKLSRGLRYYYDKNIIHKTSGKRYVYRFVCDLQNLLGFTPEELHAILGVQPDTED
In short: as §1

SPDEF = target: T10, SPDEF (Homo sapiens, UniProt O95238 1-335)
T10 sequence: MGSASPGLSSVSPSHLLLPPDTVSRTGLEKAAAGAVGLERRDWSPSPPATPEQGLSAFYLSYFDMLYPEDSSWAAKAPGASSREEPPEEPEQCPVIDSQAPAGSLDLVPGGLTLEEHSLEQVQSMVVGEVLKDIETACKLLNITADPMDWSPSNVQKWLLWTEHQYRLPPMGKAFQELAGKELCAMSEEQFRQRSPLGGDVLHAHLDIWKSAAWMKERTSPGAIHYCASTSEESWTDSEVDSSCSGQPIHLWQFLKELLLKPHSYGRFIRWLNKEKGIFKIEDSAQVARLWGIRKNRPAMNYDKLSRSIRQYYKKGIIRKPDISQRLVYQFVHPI
In short: as §1

ETV3 = target: T11, ETV3 (Homo sapiens, UniProt P41162-2 1-143)
T11 sequence: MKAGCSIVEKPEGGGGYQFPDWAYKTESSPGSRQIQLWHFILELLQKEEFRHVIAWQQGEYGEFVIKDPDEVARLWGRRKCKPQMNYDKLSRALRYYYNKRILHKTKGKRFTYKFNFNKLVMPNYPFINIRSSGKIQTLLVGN
In short: as §1

ETV6 = ETV6 (Homo sapiens, UniProt P41212 1-452)
ETV6, sequence (P41212 whole entry): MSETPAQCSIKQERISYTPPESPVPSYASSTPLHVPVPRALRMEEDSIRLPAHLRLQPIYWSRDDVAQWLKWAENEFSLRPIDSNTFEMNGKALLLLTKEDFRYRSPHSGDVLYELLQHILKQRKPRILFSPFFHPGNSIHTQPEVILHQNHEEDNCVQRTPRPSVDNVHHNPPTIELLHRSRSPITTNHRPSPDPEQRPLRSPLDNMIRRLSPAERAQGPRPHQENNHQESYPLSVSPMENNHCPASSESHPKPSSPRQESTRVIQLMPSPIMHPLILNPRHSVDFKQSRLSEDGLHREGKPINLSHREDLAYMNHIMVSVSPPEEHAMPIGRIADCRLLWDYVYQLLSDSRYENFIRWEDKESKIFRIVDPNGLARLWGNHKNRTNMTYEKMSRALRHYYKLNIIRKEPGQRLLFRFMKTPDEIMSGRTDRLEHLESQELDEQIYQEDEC
In short: as §1

TGGGTG
binding signal (ELK1): 1.09 fold enrichment (6-mer frequency, TF over GST control)
binding signal (ERG): 1.01 fold enrichment (6-mer frequency, TF over GST control)
binding signal (EHF): 1.01 fold enrichment (6-mer frequency, TF over GST control)
binding signal (ETV5): 1.02 fold enrichment (6-mer frequency, TF over GST control)
binding signal (SPIC): 1.03 fold enrichment (6-mer frequency, TF over GST control)
binding signal (ELF4): 1.01 fold enrichment (6-mer frequency, TF over GST control)
binding signal (ELK4): 1.07 fold enrichment (6-mer frequency, TF over GST control)
binding signal (ELF3): 1.03 fold enrichment (6-mer frequency, TF over GST control)
binding signal (ERF): 1.06 fold enrichment (6-mer frequency, TF over GST control)
binding signal (ETV3L): 1.08 fold enrichment (6-mer frequency, TF over GST control)
binding signal (ETS2): 1.07 fold enrichment (6-mer frequency, TF over GST control)
binding signal (SPDEF): 1.01 fold enrichment (6-mer frequency, TF over GST control)
binding signal (ETV3): 1 fold enrichment (6-mer frequency, TF over GST control)
binding signal (ETV6): 1.21 fold enrichment (6-mer frequency, TF over GST control)
